Screening results as filed in PubChem BioAssay.
Compounds with a hit are over-represented: about 7.3% of the library has one in this group of screens.
ELG1 genotox – induces genotoxicity in HEK293T cells with luciferase-tagged ELG1 | HEK293T ELG1-luciferase reporter, luminescence, 16 h | Potency, µM (top dose mostly 46 µM), for inactives: at the highest dose activity change, positive = activation, actives largely listed as activators | actives 1.3% (n = 330,000) | AID 504466; note: % of control where 0% means no effect; nearly all actives have a fitted effect of over 60% in size
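Reporter readout depends on ELG1 protein level, which increases with genetic stress. After 16 hr compound exposure at 37 °C, luciferase activity was quantified using ONE-Glo.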
Rab9 prom act – Rab9 promoter activation. Potency, µM (series often up to 9.22 µM), for inactives: top-dose activation, negative = inhibition, actives largely listed as activators. Huh7 Rab9 promoter-luciferase reporter, luminescence, 24 h. actives 2.8% (n = 320,000); note: % of control where 0% means no effect; nearly all actives have a fitted effect of over 60% in size
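Luciferase signal after 10 min detection reagent at ambient indicates Rab9 promoter upregulation; stably transfected Huh7 cells were treated 24 h with compound in DMSO at 37 °C, 5% CO2.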
FLuc modulator – counter-screen for miR-21 project: firefly luciferase inhibitors or activators; P08659; purified FLuc, Km substrates, luminescence inhibition; Potency, µM (series often up to 57.5 µM), inactives show top-dose activity change, negative = inhibition, usual class: inhibitors; actives 6.9% (n = 360,000); AID 588342;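 note: plate controls were vehicle for no effect and reference inhibitor for full effect; nearly all actives have a fitted effect of over 55% in size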
Target sequence (P08659 whole entry, looked up): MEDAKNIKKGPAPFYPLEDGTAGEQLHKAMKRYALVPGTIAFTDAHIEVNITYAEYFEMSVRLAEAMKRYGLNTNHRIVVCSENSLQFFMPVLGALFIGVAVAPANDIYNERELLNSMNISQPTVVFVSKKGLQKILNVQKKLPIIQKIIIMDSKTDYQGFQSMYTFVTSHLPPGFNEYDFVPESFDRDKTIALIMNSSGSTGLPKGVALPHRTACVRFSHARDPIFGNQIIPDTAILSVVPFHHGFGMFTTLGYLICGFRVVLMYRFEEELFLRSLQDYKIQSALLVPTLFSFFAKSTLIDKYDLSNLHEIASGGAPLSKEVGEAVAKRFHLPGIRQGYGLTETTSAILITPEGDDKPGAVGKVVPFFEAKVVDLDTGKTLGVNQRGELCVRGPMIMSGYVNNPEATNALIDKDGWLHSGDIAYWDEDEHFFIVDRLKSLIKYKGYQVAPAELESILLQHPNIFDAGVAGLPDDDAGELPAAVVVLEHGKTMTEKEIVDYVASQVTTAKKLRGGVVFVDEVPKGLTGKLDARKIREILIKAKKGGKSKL
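Purified P. pyralis luciferase, 10 nM final, with Km-level 10 uM D-luciferin and 10 uM ATP in 50 mM Tris acetate pH 7.5, 10 mM Mg acetate, 0.01% Tween-20, 0.05% BSA; 6-point qHTS titration about 60 µM downward; luminescence read.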
SMN2 splice enh – enhancers of SMN2 splice variant expression | HEK293 SMN2-luciferase splicing reporter, luminescence, 30-36 h | actives 2.8% (n = 210,000) | Potency, µM (series often up to 46.1 µM), for inactives: at the top dose activity change, positive = activation, usual class: activators; note: % of control where 0% means no effect; nearly all actives have a fitted effect of over 55% in size
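HEK293 cells carry an SMN2 minigene-luciferase reporter in which exon 7 inclusion puts luciferase in frame. Cells were seeded at 2000 cells/well, attached for 10-12 hours, then exposed to compounds for 30-36 hours at 37C before ONE-Glo luminescence.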
KinaseGlo FLuc – blocks Kinase-Glo luciferase, a counter-screen artifact | Kinase-Glo luciferase, ATP luminescence, 8 min | Potency, µM (top dose mostly 38.3 µM), inactives show at the highest dose activity change, negative = inhibition, actives largely listed as inhibitors | actives 0.28% (n = 200,000) | AID 1379; note: % is set by controls: 0 for no effect and ±100 for the full control effect; nearly all actives have a fitted effect of over 60% in size
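Kinase-Glo luciferase light output from ATP and luciferin was measured with 10 uM ATP, within the enzyme's linear range. Buffer: 50 mM imidazole pH 7.2, 50 mM KCl, 7 mM MgCl2, 0.01% Tween 20, 0.05% BSA; luminescence read after 8 min at ambient temperature.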
NPC1 prom act – activators of NPC1 promoter | AID 485313 | Potency, µM (series often up to 9.22 µM), for inactives: top-dose activation, actives largely listed as activators | actives 2.4% (n = 320,000) | Huh7 NPC1 promoter luciferase reporter, 24 h; note: % of control where 0% means no effect; nearly all actives have a fitted effect of over 60% in size
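Stable NPC1-promoter luciferase Huh7 line; cpd (DMSO) 24 h, 37 °C, 5% CO2; Amplite luciferase reagent 10 min RT; luminescence readout. qHTS format.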
Numbers without * were called inactive; u = inconclusive; x = not tested or not shown; [ ] = dose if it differs, or a comment. Calls come from the whole dose curve; as a rule, active = well fitted curve in the direction sought with a large enough effect; inconclusive = small, poorly fitted or top-dose-only effect, or another doubt; inactive = no such curve, though single readings can be large; an effect the other way counts as inactive or inconclusive. Potency is the fitted concentration of half-maximal effect.

SMILES	ELG1 genotox	Rab9 prom act	FLuc modulator	SMN2 splice enh	KinaseGlo FLuc	NPC1 prom act
O=c1c2c3c(sc2ncn1/N=C/c1ccccc1)CCCC3	u	22%	11µM*	20µM*	-1%	25%
O=C(CSc1cn(CCNC(=O)c2c(F)cccc2F)c2ccccc12)Nc1ccc2c(c1)OCCO2	x	x	u	2%	x	x
O=c1[nH]c(COc2ccc(Cl)cc2Cl)nc2ccccc12	9.2µM*	2.2µM*	1.7µM*	x	x	2.5µM*
O=C(c1cccn1-c1nnc(N2CCCC2)s1)N1CCN(c2ccc(Cl)cc2)CC1	x	x	-10%	x	x	x
CCC(=O)/C=C/C1C(C)=CCCC1(C)C (configuration not stated)	x	x	x	1%	x	x
COc1cc(OC)c(NC(=O)N2CCCn3nc(C)cc32)cc1Cl	x	x	-2%	x	x	x
C/C(=N\NC(=O)c1cc(C)[nH]n1)c1ccc(-c2ccccc2)cc1	14%	17%	-17%	x	x	26%
Cc1ccc2scc(N3CCCCC3)c(=O)c2c1	x	x	0.85µM*	x	x	x
COc1cccc(NC(=O)C(=O)NCC2CCCN2S(=O)(=O)c2ccccc2)c1 (configuration not stated)	3%	u	15µM*	x	x	16%
Cc1cc(OCc2cc(C(=O)N3CCCCCC3)no2)cc(C)c1Cl	u	2.5µM*	13µM*	x	x	2.8µM*
CC1CC1c1ccc(/C=C(\C#N)C(=O)Nc2ccccc2Cl)o1 (configuration not stated)	18%	22%	19µM*	u	-1%	16%
CC(C)OCCCNC(=O)c1cc2c(-c3ccc(Cl)cc3)nn(C)c2s1	x	x	-10%	-3%	x	x
CC(C(=O)Nc1cc(C(F)(F)F)ccc1Cl)n1nnc2sc3c(c2c1=O)CCCC3 (configuration not stated)	x	x	-9%	8%	x	x
CCn1cc(S(=O)(=O)c2cccc(C)c2)c(=O)c2cc(F)c(N3CCN(c4ccccc4)CC3)cc21	x	x	-1%	x	x	x
O=C(CN1C(=O)NC2(CCCC2)C1=O)Nc1nc2ccccc2s1	21%	2%	u	x	x	11%
Cc1ccc(NC(=S)c2ccccc2)cc1	u	2.5µM*	4.8µM*	0%[1.84 µM]	-4%	u
Cc1ccc2cc3cc(C(=O)N4CCN(c5ccccc5)CC4)oc3nc2c1	x	x	-5%	x	x	x
COc1ccc2cc(-c3nc4ccc(C(=O)O)cc4[nH]3)c(=O)oc2c1	x	x	0.12µM*	x	x	x
COc1ccccc1-c1cc(C(=O)NC(C)C)no1	u	2.8µM*	13µM*	29%	-6%	3.2µM*
Cc1cccc(S(=O)(=O)Nc2ccc(-c3nc4ccc(C)cc4s3)cc2)c1	u	2.8µM*	3µM*	11µM*	-1%	2.8µM*
CC1=NN(c2nc3ccccc3[nH]2)C(=O)/C1=C/N(C)C	-10%	1.4µM*	2.1µM*	x	1.6µM*	1.8µM*
Fc1ccc(-c2csc(N3CCC(c4ccccc4)C3)n2)cc1 (configuration not stated)	17%	3.5µM*	2.4µM*	u	-6%	3.2µM*
CCCCc1cc2c(cn1)=C(OC(=O)CCC(=O)OC)C(C)(OC(=O)CC)C(=O)C=2 (configuration not stated)	x	x	x	-6%[9.22 µM]	-3%[7.66 µM]	x
O=C(O)c1ccc(N/N=C/c2cn(Cc3ccc(F)cc3)c3ccccc23)cc1	12µM*	2.8µM*	8.5µM*	x	x	2µM*
COc1ccc(OC)c(C2c3c(-c4ccc(Br)cc4)n[nH]c3C(=O)N2c2ccc(Cl)cc2)c1 (configuration not stated)	x	x	1%	-16%	x	x
CCc1sc(C(=O)Nc2cccc(C(C)=O)c2)cc1C	16%	u	11µM*	u	1%	27%
O=C(NCC(O)c1ccccc1)c1ccccc1 (configuration not stated)	u	4µM*	21µM*	x	x	2.8µM*
O=C1NC(=Nc2ccc(Cl)cc2)/C(=C/c2ccco2)S1	10%	-2%	-13%	u	-2%	-2%
